This is one part of a sample in which hits are shown more often than they occur.
RmlC RmlD mix – RmlC and RmlD coupled enzyme inhibitors, primary screen, biochemical, 384-well, compound mixtures, retest. RmlC/RmlD coupled enzyme inhibition, 384-well mixture HTS. inhibition, % at 5.5 µM. 110,000 compounds, 0.39% hits. AID 1532, 2009; in the data active means inhibition above about 30%, passing the limit was not always enough
HIV RNase H inh-1 – HIV-1 RT RNase H inhibitors, primary screen, biochemical, fluorescence; RT-RNase H RNA/DNA duplex cleavage; inhibition, % at 10 µM; 65,000 compounds, 1.9% hits; in the data active means inhibition above about 50%
HIV RNase H inh-2 – HIV-1 RT RNase H inhibitors, retest, confirmation, biochemical; shares compounds with HIV RNase H inh-1; Recombinant RT RNase H, fluorescent RNA/DNA duplex cleavage; inhibition, % at 10 µM; 1,000 compounds, 39% hits; in the data active means inhibition above about 48%
RmlCD artifact – counter-screen for RmlC/RmlD inhibitors: fluorescence artifact, dose response, artefact control, biochemical; shares compounds with RmlC RmlD mix; RmlC/RmlD assay fluorescence artifact counter-screen; calls only; 360 compounds, 96% hits; call rule not given here;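 further: compound alone with no enzyme and no substrates present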
* marks the source's active call; other numbers are inactive results; i = inactive; u = inconclusive; x = not tested or not shown; + = active, no number.

SMILES	RmlC RmlD mix	HIV RNase H inh-1	RmlCD artifact	others
CCOC(=O)N1CCN(C(=O)CN(C2CCCCC2)S(=O)(=O)c2ccc(C)cc2)CC1	-121	0	x
C=CCn1c2ccccc2c2nnc(SCN3C(=O)c4ccccc4C3=O)nc21	50*	-22	i
O=C1c2ccccc2-c2ccc(C(=O)N3CCOCC3)cc21	-9	-4	x
C/C=C/Cn1c(SCCCc2ccccc2)nc2c1c(=O)[nH]c(=O)n2C	-6	-14	x
COc1cc(-c2nnc(SCC(=O)Nc3ccc4c(c3)OCCO4)o2)cc(OC)c1OC	-11	x	x
COC(=O)Cc1c(C)c2ccc(OC(=O)c3ccco3)cc2oc1=O	+	-17	+
CC(C)C(OC(=O)c1ccco1)C(=O)NCc1ccco1 (stereo unspecified)	-7	-14	x
O=C(c1ccc2c3c(cccc13)CC2)N1CCOCC1	0	6	x
COC(=O)c1ccc(-c2sc3nc(N4CCOCC4)c4c(c3c2N)CCCC4)o1	116*	19	+
CC1(C)CCCN(C(=O)c2coc(=O)c(Br)c2)C1	54*	20	+
C=CCn1c(SCCN2CCOCC2)nc2c1c(=O)[nH]c(=O)n2C	6	-2	x
CCOC(=O)CCSc1nc(-c2ccccc2)cc(C(F)(F)F)n1	-14	x	x
C[C@H](NC(=O)OCc1ccccc1)c1nnc([C@H](C)NC(=O)OCc2ccccc2)o1	-34	x	x
C=CCn1c(SCCC#N)nnc1-c1ccncc1	11	-2	x
Cc1ccc(OCc2nnc(NC(=O)Cc3cccs3)s2)cc1	-11	62*	x	HIV RNase H inh-2=u
Cc1cc(C)cc(OCC(=O)Nc2cccc(C(=O)O)c2)c1	-12	x	x
O=c1[nH]c(=O)n(Cc2ccco2)c2c1C(C(F)(F)F)(C(F)(F)F)N=C(C1CCCCC1)N2	9	70*	x	HIV RNase H inh-2=29
O=C(Nc1ccc2nc(-c3cccs3)c(-c3cccs3)nc2c1)N1CCOCC1	-205	3	x
CNC(=O)COC(=O)c1cc(NC(=O)c2ccco2)c(OC)c(OC)c1	10	x	x
CCc1ccccc1NC(=O)CN1C(=O)C2CCCN2c2ncc(Cl)cc21 (stereo unspecified)	5	-3	x
CC(C)(C#N)Nn1cnnc1	9	6	x
COc1ccc(-c2ccnc3c(C#N)cnn23)cc1	x	x	+
CC(=O)Oc1ccc2c(C)cc(=O)[nH]c2c1	64*	1	+
CC(C)OC(=O)CSc1nnc(-c2ccc(C(C)(C)C)cc2)n1N	x	82*	x	HIV RNase H inh-2=63*
O=c1c2ccccc2[se]n1-c1ccccc1	57*	94*	+	HIV RNase H inh-2=67*
SMILES	RmlC RmlD mix	HIV RNase H inh-1	RmlCD artifact	others
O=C(O)c1cc(-c2ccco2)nc2ccccc12	54*	81*	+	HIV RNase H inh-2=31
CCOC(=O)c1c(NC(=O)CSc2nc3ccccc3o2)sc(C)c1C	9	x	x
CCc1ccc(NCc2cc3c(C)nn(-c4ccccc4)c3[nH]c2=O)cc1	-4	x	x
Cc1ccccc1NC(=O)Cn1nnc2c(cnn2-c2ccc(F)cc2)c1=O	-5	x	x
CCc1ccc(NC(=O)c2noc3c2CCC3)cc1	1	x	x
COC(=O)c1ccc2c(=O)n(CC3CCCO3)c(SCC(=O)Nc3ccccc3Cl)nc2c1 (stereo unspecified)	15	x	x
CC1(C)Cc2c(sc3nc(SCC(=O)NCc4ccco4)n(-c4ccccc4)c(=O)c23)CS1	x	13	x
Cc1ccc(C)c(Cn2c(=O)n(CCCC(=O)NCc3ccco3)c(=O)c3sccc32)c1	6	x	x
Cc1ccc2oc3c(c(=O)c2c1)C(c1cccc(Br)c1)N(Cc1ccco1)C3=O (stereo unspecified)	7	60*	x	HIV RNase H inh-2=u
COc1cccc(-c2ccc(-c3noc(-c4ccccc4F)n3)c(OC)n2)c1	-175	3	x
Nc1ccc(-c2nc3ccc(-c4nc5ccccc5o4)cc3[nH]2)cc1	+	73*	+	HIV RNase H inh-2=40
O=C(Nc1ccc(N2CCCCC2)c(C(=O)O)c1)c1ccco1	5	-15	x
CCO/C=C1/C(=O)N(CC)c2ccccc21	x	-14	x
COc1cc(C2c3c(oc4ccc(Cl)cc4c3=O)C(=O)N2Cc2ccco2)cc(OC)c1OC (stereo unspecified)	x	29	x
Fc1ccc(Cn2ccc(-c3cnc(-c4ccccc4)s3)n2)cc1	-9	x	x
COc1ccc(OC)c(-n2nnnc2SCC(=O)Nc2ccc3c(c2)OCCO3)c1	5	17	x
Cn1nnnc1SCSc1nnnn1C	0	-1	x
CCCc1cc(=O)oc2c(CN3CCOCC3)c(O)ccc12	166	x	x
O=C(CCCn1c(=O)[nH]c2ccsc2c1=O)N1CCN(c2ccccn2)CC1	70*	-5	i
COC(=O)c1ccccc1NC(=O)c1ccc2c(c1)C(=O)N(Cc1ccco1)C2=O	x	61*	x	HIV RNase H inh-2=94*
O=S(=O)(c1ccccc1)N1CCN(S(=O)(=O)c2ccccc2)C1	8	-9	x
CCc1ccccc1NC1=NCC(=O)N1Cc1ccccc1	4	-30	x
CC(C)Cn1c2c(c(O)c(C(=O)Nc3ncccc3O)c1=O)CCCC2	6	8	x
Cc1cc2oc(=O)c3c(c2cc1OC(=O)c1ccco1)CCCC3	-48	-9	x
Cc1ccc2nc(-c3ccc(NC(=S)NCCC(C)C)cc3)sc2c1	130*	x	+
SMILES	RmlC RmlD mix	HIV RNase H inh-1	RmlCD artifact	others
O=C(COc1ccc(Cl)cc1)Nc1nnc(-c2ccc3c(c2)CCCC3)o1	0	87*	x	HIV RNase H inh-2=67*
CCOC(=O)c1cccc(NS(=O)(=O)c2ccc(NC(C)=O)cc2)c1	4	x	x
Cc1ccc2nc3c(cc(C#N)c(=O)n3CC3CCCO3)c(=O)n2c1 (stereo unspecified)	105*	-12	+
O=C(Cn1c(=O)sc2ccccc21)Nc1ccccc1	-8	x	x
CCCCNC(=O)c1cc2c(=O)n3cccc(C)c3nc2n(Cc2ccncc2)c1=N	89*	-12	+
COC(=O)[C@H](C)NC(=O)Nc1ccccc1F	1	-5	x
N#CC1=C2SCN(Cc3ccccc3)CN2C(=O)CC1c1ccc2c(c1)OCO2 (stereo unspecified)	11	-25	x
Cc1oc2c(CN3CCOCC3)c(O)ccc2c(=O)c1-c1ccccc1	39*	1	+
Cc1ccc2nc(-c3cc(N)cc(N)c3)oc2c1	7	x	x
CCOC(=O)c1ccc(N=C2NC(=O)CS2)cc1	0	-6	x
COc1ccc(C(=O)Nc2ccccc2C(=O)N(Cc2ccco2)C(C(N)=O)C(C)C)cc1 (stereo unspecified)	5	x	x
COc1ccc2cc3cc(C(=O)NCCCN4CCOCC4)oc3nc2c1	43*	-13	+
O=C(NNC(=O)c1ccccc1Br)c1ccc(Cl)cc1	-7	x	x
O=C1CCCC(O)=C1C(C#Cc1ccccc1)C1=C(O)CCCC1=O	-13	83*	x	HIV RNase H inh-2=78*
COc1ccc(S(=O)(=O)Nc2ccc(N3CCOCC3)cc2)cc1Br	-7	x	x
CCC(CC)C(=O)Nc1cc(=O)n(C)c(=O)n1C	2	-6	x
COc1ccc2ccccc2c1C1CC(=O)N2CN(Cc3ccco3)CSC2=C1C#N (stereo unspecified)	3	6	x
COc1ccc2cc(-c3nc4ccccc4n3C)c(=O)oc2c1	31*	x	+
C(#CC1CCCCC1)c1ccc2c(c1)COc1c3ccccc3nn1-2	14	x	x
CCCCn1c(=O)c(C(=O)c2ccccc2)nc2ccccc21	2	x	x
N#CC1=C(N)SC(N)=C(C#N)C1c1ccc(C(F)(F)F)cc1	-7	61*	x	HIV RNase H inh-2=15

Screening results from PubChem BioAssay.
